The target of assay [1] is human Orphanin, Opioid Related Nociceptin Receptor 1 (ORL1), OPRL1 (gene 4987) (UniProt P41146). The assay can be described thus: NVS_GPCR_hORL1: NovaScreen (NVS) G Protein-Coupled Receptor Assay for human Orphanin, Opioid Related Nociceptin Receptor 1 (ORL1) (AID 2283283). Summed up:
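Filter-based radioligand displacement with receptor extracted from HEK293 cells, read 1 hour after dosing by scintillation counting. Duplicate single-point screen at 25 uM; qualifying chemicals then run in concentration-response to 50 uM, analysed relative to DMSO.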

Assay [2] deals with human Vasopressin 1A Receptor (V1A), AVPR1A (gene 552) (UniProt P37288). In words: NVS_GPCR_hV1A: NovaScreen (NVS) G Protein-Coupled Receptor Assay for human Vasopressin 1A Receptor (V1A) (AID 2283284). Summed up:
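Cell-free radioligand displacement on human platelet preparations, 1.5 h incubation, filter-based scintillation counting. Chemicals first tested in duplicate at 25 uM; actives then run in concentration-response up to 50 uM, loss of signal fitted against DMSO.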

Assay [3] deals with rat Serotonin, 5-Hydroxytryptamine Receptor 1 (5HT1), Non-Selective Binding, Htr1a (gene 24473) (UniProt P19327). The assay can be described thus: NVS_GPCR_r5HT1_NonSelective: NovaScreen (NVS) G Protein-Coupled Receptor Assay for rat Serotonin, 5-Hydroxytryptamine Receptor 1 (5HT1), Non-Selective Binding (AID 2283286). Summed up: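 Rat cortical membranes, radioligand displacement, 1 h incubation, read by filter scintillation. Primary screen in duplicate at 25 uM. Hits (e.g. ≥30% inhibition) went to concentration-response up to 50 uM, fitted as loss of binding versus DMSO.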

In assay [4] the test system is 5-hydroxytryptamine receptor 2C (pig). In words: NVS_GPCR_p5HT2C: NovaScreen (NVS) G Protein-Coupled Receptor Assay for pig Serotonin, 5-Hydroxytryptamine Receptor 2C (5HT2C) (AID 2283288). Summed up: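 Pig choroid plexus membranes; radioligand competitive binding, filter-based scintillation counting, read 1 h after dosing. Primary screen in duplicate at 25 uM; actives then run as concentration series; loss of signal versus DMSO baseline.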

Assay [5] addresses rat Adrenergic Receptor, Beta (Adrb), Non-selective Binding, Adrb1 (gene 24925) (UniProt P18090). The assay can be described thus: NVS_GPCR_rAdrb_NonSelective: NovaScreen (NVS) G Protein-Coupled Receptor Assay for rat Adrenergic Receptor, Beta (Adrb), Non-selective Binding (AID 2283298). As for the experimental part:
NVS_GPCR_rAdrb_NonSelective is a biochemical, single-readout assay that uses extracted gene-proteins from Rat cortical membranes in a tissue-based cell-free assay. Measurements were taken 1 hour after chemical dosing in a 48-well plate.NVS_GPCR_rAdrb_NonSelective is one of one assay component(s) measured or calculated from the NVS_GPCR_rAdrb_NonSelective assay. It is designed to make measurements of radioligand binding, a form of binding reporter, as detected with scintillation counting signals by Filter-based radiodetection technology.Data from the assay component NVS_GPCR_rAdrb_NonSelective was analyzed into 1 assay endpoint. This assay endpoint, NVS_GPCR_rAdrb_NonSelective, was analyzed in the positive analysis fitting direction relative to DMSO as the negative control and baseline of activity. Using a type of binding reporter, loss-of-signal activity can be used to understand changes in the binding as they relate to the gene Adrb1. Furthermore, this assay endpoint can be referred to as a primary readout, because the performed assay has only produced 1 assay endpoint. To generalize the intended target to other relatable targets, this assay endpoint is annotated to the gpcr intended target family, where the subfamily is rhodopsin-like receptor. […]

Assay [6] relates to guinea pig Atrionatriuretic Peptide Receptor A (ANPA), gene 100135578. In words: NVS_GPCR_gANPA: NovaScreen (NVS) G Protein-Coupled Receptor Assay for guinea pig Atrionatriuretic Peptide Receptor A (ANPA) (AID 2283291). As to the method: NVS_GPCR_gANPA is a biochemical, single-readout assay that uses extracted gene-proteins from Guinea pig cerebellar membranes in a tissue-based cell-free assay. Measurements were taken 1 hour after chemical dosing in a 96-well plate.NVS_GPCR_gANPA is one of one assay component(s) measured or calculated from the NVS_GPCR_gANPA assay. It is designed to make measurements of radioligand binding, a form of binding reporter, as detected with scintillation counting signals by Filter-based radiodetection technology.Data from the assay component NVS_GPCR_gANPA was analyzed into 1 assay endpoint. This assay endpoint, NVS_GPCR_gANPA, was analyzed in the positive analysis fitting direction relative to DMSO as the negative control and baseline of activity. Using a type of binding reporter, loss-of-signal activity can be used to understand changes in the binding as they relate to the gene Nppa. Furthermore, this assay endpoint can be referred to as a primary readout, because the performed assay has only produced 1 assay endpoint. To generalize the intended target to other relatable targets, this assay endpoint is annotated to the lyase intended target family, where the subfamily is guanylyl cyclase. […]

For assay [7], the system named is rat Adrenergic, Alpha 1B Receptor (Adra1B), gene 24173. The assay can be described thus: NVS_GPCR_rAdra1B: NovaScreen (NVS) G Protein-Coupled Receptor Assay for rat Adrenergic, Alpha 1B Receptor (Adra1B) (AID 2283297). A digest of the protocol: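 Rat liver membranes, radioligand displacement with filter-based scintillation detection, 1 h incubation. Primary screen in duplicate at 25 uM; actives retested in concentration series; activity relative to DMSO.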

In assay [8] the target is mouse Cholecystokinin, CCK2 Receptor (CCKB), Cckbr (gene 12426) (UniProt P56481). In words: NVS_GPCR_mCKKBCentral: NovaScreen (NVS) G Protein-Coupled Receptor Assay for mouse Cholecystokinin, CCK2 Receptor (CCKB) (AID 2283293). Summed up: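 Radioligand displacement binding on mouse forebrain membranes, 2 h exposure, filter-based scintillation counting. Primary screen in duplicate at 25 uM; actives (e.g. ≥30% inhibition) retested in concentration-response up to 50 uM; loss of binding signal relative to DMSO.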

Assay [9] addresses rat Adrenergic Receptor, Alpha 2 (Adra2), Non-selective Binding, Adra2a (gene 25083) (UniProt P22909). In words: NVS_GPCR_rAdra2_NonSelective: NovaScreen (NVS) G Protein-Coupled Receptor Assay for rat Adrenergic Receptor, Alpha 2 (Adra2), Non-selective Binding (AID 2283299). A digest of the protocol: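 Rat cortical membranes, radioligand competitive displacement read by filter-based scintillation counting 1.25 hours after dosing. Primary screen in duplicate at 25 uM; actives followed up in concentration series.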

Assay [10] concerns the target rat Gamma-Aminobutyric Acid Type B Receptor (GABBR), Gabbr1 (gene 81657) (UniProt Q9Z0U4). In words: NVS_GPCR_rGABBR: NovaScreen (NVS) G Protein-Coupled Receptor Assay for rat Gamma-Aminobutyric Acid Type B Receptor (GABBR) (AID 2283301). A digest of the protocol:
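Radioligand displacement on rat cortical membranes, 1 h, filter-based scintillation counting. Primary screen at 25 uM in duplicate; compounds passing threshold re-tested in concentration-response up to 50 uM; loss of binding fitted against DMSO.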

Inconclusive results are not listed. Active and inactive are the calls of the source. Rule for the calls: active = hit-call score of the fitted dose curve at least 0.9, where 1 is the maximum; inconclusive = response in the unintended direction; inactive = score below 0.9.

Broadly, the AC50 is the concentration giving half of the maximal activity seen.

Sequence of rat Serotonin, 5-Hydroxytryptamine Receptor 1 (5HT1), Non-Selective Binding, Htr1a (gene 24473) (P19327 whole entry, looked up): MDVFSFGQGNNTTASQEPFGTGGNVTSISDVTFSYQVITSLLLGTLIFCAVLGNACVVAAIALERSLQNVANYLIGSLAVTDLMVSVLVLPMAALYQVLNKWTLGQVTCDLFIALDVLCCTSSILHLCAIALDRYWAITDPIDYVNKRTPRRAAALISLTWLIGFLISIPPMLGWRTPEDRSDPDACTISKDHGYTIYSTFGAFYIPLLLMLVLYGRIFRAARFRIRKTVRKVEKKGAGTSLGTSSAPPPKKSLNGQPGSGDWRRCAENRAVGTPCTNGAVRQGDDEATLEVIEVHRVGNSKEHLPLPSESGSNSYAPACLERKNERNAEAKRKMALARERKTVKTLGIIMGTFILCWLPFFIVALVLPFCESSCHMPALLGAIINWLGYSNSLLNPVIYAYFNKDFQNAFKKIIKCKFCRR
Sequence of rat Gamma-Aminobutyric Acid Type B Receptor (GABBR), Gabbr1 (gene 81657) (Q9Z0U4 whole entry, looked up): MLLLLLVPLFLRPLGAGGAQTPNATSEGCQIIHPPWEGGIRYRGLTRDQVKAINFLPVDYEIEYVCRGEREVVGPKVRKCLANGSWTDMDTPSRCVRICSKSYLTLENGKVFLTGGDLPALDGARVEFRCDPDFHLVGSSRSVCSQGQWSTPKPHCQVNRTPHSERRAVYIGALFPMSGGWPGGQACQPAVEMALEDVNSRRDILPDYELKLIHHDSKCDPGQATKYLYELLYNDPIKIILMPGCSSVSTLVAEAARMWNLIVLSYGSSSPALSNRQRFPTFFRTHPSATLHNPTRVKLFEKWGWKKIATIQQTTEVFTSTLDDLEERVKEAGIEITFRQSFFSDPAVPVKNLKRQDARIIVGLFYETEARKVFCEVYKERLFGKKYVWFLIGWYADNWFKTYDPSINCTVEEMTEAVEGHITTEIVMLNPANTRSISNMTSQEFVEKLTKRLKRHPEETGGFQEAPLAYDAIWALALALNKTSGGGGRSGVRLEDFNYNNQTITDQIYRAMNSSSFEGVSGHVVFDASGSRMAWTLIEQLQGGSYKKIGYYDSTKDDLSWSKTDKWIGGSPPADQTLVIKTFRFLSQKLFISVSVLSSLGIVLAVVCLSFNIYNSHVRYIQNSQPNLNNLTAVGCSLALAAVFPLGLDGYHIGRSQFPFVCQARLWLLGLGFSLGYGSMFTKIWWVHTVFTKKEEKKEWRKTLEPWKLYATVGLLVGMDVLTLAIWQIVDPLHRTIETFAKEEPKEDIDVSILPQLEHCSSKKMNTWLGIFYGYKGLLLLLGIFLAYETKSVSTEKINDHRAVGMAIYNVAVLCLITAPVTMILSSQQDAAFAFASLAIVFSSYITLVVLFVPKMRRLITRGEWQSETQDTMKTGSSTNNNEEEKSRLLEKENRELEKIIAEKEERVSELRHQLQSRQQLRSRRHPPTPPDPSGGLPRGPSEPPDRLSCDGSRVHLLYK
Sequence of rat Adrenergic Receptor, Beta (Adrb), Non-selective Binding, Adrb1 (gene 24925) (P18090 whole entry, looked up): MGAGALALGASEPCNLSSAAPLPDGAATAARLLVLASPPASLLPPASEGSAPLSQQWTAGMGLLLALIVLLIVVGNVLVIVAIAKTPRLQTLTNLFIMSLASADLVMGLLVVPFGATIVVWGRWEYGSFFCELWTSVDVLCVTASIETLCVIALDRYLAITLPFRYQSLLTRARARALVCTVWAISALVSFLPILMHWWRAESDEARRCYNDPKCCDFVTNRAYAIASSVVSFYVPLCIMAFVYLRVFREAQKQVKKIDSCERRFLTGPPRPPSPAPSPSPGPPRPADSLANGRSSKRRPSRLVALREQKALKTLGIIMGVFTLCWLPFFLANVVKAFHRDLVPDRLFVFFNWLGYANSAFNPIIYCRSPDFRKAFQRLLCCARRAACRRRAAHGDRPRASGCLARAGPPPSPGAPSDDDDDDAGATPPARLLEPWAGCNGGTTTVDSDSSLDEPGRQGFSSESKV
Sequence of rat Adrenergic Receptor, Alpha 2 (Adra2), Non-selective Binding, Adra2a (gene 25083) (P22909 whole entry, looked up): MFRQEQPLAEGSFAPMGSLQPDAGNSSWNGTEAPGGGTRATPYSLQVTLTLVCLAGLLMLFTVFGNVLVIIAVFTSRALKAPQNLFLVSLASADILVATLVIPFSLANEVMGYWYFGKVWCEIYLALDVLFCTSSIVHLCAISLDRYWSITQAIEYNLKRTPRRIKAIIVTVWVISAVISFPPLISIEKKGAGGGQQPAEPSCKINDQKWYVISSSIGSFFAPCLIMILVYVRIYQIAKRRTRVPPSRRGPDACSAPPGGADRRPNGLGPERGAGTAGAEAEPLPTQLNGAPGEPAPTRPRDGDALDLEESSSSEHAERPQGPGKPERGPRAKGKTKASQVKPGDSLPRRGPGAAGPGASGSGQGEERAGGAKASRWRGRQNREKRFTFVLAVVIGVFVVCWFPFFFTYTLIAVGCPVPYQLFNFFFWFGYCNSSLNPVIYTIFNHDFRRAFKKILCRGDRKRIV
Sequence of human Vasopressin 1A Receptor (V1A), AVPR1A (gene 552) (P37288 whole entry, looked up): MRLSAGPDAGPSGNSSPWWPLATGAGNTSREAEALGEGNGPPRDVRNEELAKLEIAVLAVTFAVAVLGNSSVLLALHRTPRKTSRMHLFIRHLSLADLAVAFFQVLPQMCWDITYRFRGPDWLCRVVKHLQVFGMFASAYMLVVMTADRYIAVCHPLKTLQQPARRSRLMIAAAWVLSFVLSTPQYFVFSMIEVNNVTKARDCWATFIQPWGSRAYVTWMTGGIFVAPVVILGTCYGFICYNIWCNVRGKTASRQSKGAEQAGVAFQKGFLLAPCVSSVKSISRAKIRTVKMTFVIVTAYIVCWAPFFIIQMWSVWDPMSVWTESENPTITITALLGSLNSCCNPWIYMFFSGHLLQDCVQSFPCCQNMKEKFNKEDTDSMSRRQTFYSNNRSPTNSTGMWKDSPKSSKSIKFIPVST
Sequence of human Orphanin, Opioid Related Nociceptin Receptor 1 (ORL1), OPRL1 (gene 4987) (P41146 whole entry, looked up): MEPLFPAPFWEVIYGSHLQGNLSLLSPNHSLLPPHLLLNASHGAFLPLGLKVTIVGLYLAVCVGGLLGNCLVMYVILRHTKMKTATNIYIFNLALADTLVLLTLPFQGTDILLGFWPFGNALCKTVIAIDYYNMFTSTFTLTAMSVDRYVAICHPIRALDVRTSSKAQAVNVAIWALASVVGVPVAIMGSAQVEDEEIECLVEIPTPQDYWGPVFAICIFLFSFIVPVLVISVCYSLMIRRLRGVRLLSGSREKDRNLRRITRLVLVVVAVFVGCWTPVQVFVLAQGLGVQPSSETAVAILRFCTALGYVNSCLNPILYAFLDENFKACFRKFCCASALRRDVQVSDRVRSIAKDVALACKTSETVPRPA
Sequence of mouse Cholecystokinin, CCK2 Receptor (CCKB), Cckbr (gene 12426) (P56481 whole entry, looked up): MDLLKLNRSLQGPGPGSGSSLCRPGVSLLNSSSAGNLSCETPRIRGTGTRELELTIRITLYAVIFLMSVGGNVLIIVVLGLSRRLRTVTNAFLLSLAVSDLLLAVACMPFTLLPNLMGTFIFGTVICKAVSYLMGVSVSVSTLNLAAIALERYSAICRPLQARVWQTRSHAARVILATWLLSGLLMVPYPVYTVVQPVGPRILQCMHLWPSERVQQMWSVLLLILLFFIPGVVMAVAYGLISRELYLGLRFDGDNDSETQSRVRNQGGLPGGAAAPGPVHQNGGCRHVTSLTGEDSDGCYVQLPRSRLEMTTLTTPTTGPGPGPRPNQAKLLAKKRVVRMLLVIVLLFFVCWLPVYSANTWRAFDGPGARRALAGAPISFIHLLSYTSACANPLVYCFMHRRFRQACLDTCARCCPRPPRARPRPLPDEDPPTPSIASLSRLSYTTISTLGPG

Consider `CNC(=S)S`, for which the AC50 in assay [1] is 40.3 µM (active).
Regarding `CCOc1cc(Oc2ccc(C(F)(F)F)cc2Cl)ccc1[N+](=O)[O-]`, the molecule was classed as inactive in assay [2].
Turning to `CN(C)C(=S)SSC(=S)N(C)C`, the molecule was classed as inactive in assay [3].
As for `CCCCNC(=O)OCC#CI`, in assay [3], the result was inactive.
Regarding `CON(C)C(=O)Nc1ccc(Cl)c(Cl)c1`, the AC50 in [4] is 25 µM (active). The result in assay [5] was inactive.
Consider `C=CCC1=C(C)C(OC(=O)C2C(C=C(C)C)C2(C)C)CC1=O` (stereo unspecified), for which, in assay [4], the outcome was inactive.
Turning to `Fc1ccc(Oc2ccnc3cc(Cl)cc(Cl)c23)cc1`, the outcome in assay [6] and in assay [7] was inactive.
Consider `COC(=O)C=C(C)OP(=O)(OC)OC`, for which, in [6], the outcome was inactive.
As for `C#CCOS(=O)OC1CCCCC1Oc1ccc(C(C)(C)C)cc1` (stereo unspecified), the result in [8] was inactive.
Consider `CCOP(=S)(OCC)SCn1c(=O)oc2cc(Cl)ccc21`, for which the molecule was classed as inactive in assay [7].
For `CCNc1nc(Cl)nc(NCC)n1`, the call in [5] was inactive.
As to `CC1COC(Cn2cncn2)(c2ccc(Oc3ccc(Cl)cc3)cc2Cl)O1` (stereo unspecified), the AC50 in [9] is 2.28 µM (active).
On to `O=C(Nc1ccccc1)Nc1ccnc(Cl)c1`, for which the AC50 in assay [9] is 9.64 µM (active).
For the molecule `COc1nc(C)nc(NC(=O)NS(=O)(=O)c2ccccc2Cl)n1`, in assay [10], the result was inactive.

The record behind these values is PubChem BioAssay (EPA / NIEHS).
